The entries come from a sample that favours hits as a whole.
TbREL1 inh: TbREL1 RNA ligase inhibitors, primary screen, biochemical, FRET fluorescence; AID 1117264, 2014; inhibition, % at 9.66 µM; TbREL1 RNA ligation; 89,000 tested, 0.49% active; RNA-editing ligase 1, mitochondrial (Trypanosoma brucei brucei), P86926;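 active means inhibition above the mean inhibition across all screened compounds plus 3 SD, cut at about 11% in these data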;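 further: 0% = plate median of test wells and 100% = NSC42067 control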
Target sequence (P86926 whole entry, looked up): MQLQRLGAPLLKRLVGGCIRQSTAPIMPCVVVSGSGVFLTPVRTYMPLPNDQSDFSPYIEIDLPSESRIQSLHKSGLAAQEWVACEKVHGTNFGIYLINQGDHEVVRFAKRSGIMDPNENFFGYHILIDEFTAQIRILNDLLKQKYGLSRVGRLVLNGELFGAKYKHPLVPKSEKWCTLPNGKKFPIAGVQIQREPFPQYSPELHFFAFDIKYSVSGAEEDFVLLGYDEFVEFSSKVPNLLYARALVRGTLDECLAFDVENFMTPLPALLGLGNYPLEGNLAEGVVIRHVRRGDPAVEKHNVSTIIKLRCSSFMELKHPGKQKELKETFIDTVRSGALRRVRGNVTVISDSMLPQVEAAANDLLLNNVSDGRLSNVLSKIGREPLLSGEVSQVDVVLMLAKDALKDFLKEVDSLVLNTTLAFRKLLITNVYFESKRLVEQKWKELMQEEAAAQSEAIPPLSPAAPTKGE
TbREL1 conf: TbREL1 RNA ligase inhibitors, confirmation, biochemical, FRET fluorescence, triplicate; shares compounds with TbREL1 inh; 390 tested, 37% active; TbREL1 RNA ligation; inhibition, % at 9.66 µM;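 active means mean inhibition across replicates above a set limit taken from the earlier primary screen, cut at about 11% in these data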;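 further: 0% = REL1 with substrate and DMSO and 100% = REL1 plus control inhibitor NSC42067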
Numbers without * were called inactive.

SMILES	TbREL1 inh	others
COc1ccccc1C=NNC(=O)CSc1nc2ccccc2n1Cc1ccc(Cl)cc1	-1
O=C(O[C@H]1CC[C@@]23CCCN2C(=O)CCC[C@H]3C1)N1CCOCC1	14*	TbREL1 conf=0
O=C(CSc1nnc(COc2ccc(Cl)cc2)n1Cc1ccco1)Nc1cccc2ccccc12	-2
COc1ccc2nc(C)cc(NCc3cccc(C(F)(F)F)c3)c2c1	13*	TbREL1 conf=16*
COC(=O)C1=C(C)N(Cc2cccc(C(F)(F)F)c2)C(=NCc2cc(OC)c(OC)c(OC)c2)NC1CCc1ccccc1 (centres undefined)	12*	TbREL1 conf=20*
O=C(NCCCO)c1ccc2nc(-c3ccco3)c(-c3ccco3)nc2c1	11*	TbREL1 conf=19*
Nc1nc(Nc2cccc(Cl)c2)nc(NCCO)c1[N+](=O)[O-]	6
Cc1nn(C(=O)Cn2cc([N+](=O)[O-])cn2)c(C)c1Cl	11*	TbREL1 conf=4
Cc1cccc(NC(=O)CCS(=O)(=O)c2ccccc2)c1C	3
COc1ccccc1-c1cnc(C(O)c2ccc(Cl)cc2C)[nH]1 (centres undefined)	3
COC(=O)[C@H](C)NC(=O)[C@H](CC(C)C)NC(=O)OC(C)(C)C	-1
CCC[C@H]1[C@@H](OC(=O)NCCc2c[nH]c3ccccc23)CC[C@@]23CCCN2C(=O)CCC[C@@H]13	-9
COc1cccc2c(NCc3ccccc3)nc(-n3c(N)nc4ccccc43)nc12	2
CN(C)CCCN(C(=O)c1ccc(S(=O)(=O)N2CCc3ccccc32)cc1)c1nc2ccc(F)cc2s1	12*	TbREL1 conf=8
O=C(NCC(c1ccccc1)c1ccccc1)[C@H](Cc1c[nH]c2ccccc12)NC1(C(=O)NC2CCCCC2)CCCC1	-1
COc1ccccc1NS(=O)(=O)c1cccc(C(=O)NCc2ccccn2)c1	2
CCOC(=O)c1nn(-c2ccc(C)cc2)c(=O)c2c(N)scc12	1
Cc1nnc(SCC(=O)NC2CCCc3c2cnn3-c2ccc(F)cc2F)o1 (centres undefined)	-1
FC(F)(F)c1ccc2nc(CNc3nc(N4CCOCC4)nc4c3ncn4-c3ccsc3)[nH]c2c1	-1
O=C1CCc2cc(S(=O)(=O)Nc3ccccc3)cc3c2N1CCC3	4
CCC[C@H]1[C@@H](OC(=O)NCc2ccc(OC)cc2)CC[C@@]23CCCN2C(=O)CCC[C@@H]13	-5
COc1ccccc1CN(C)C(=O)C1CCCN(c2nc3ccccc3o2)C1 (centres undefined)	-2
Cc1nn(C)c(C)c1NC(=O)C12CC3CC(CC(C3)C1)C2	2
O=C(Nc1cccs1)Nc1c(F)cc(F)cc1Br	0
CN(C(=O)c1ccccc1C(=O)OCC(=O)c1ccc(F)cc1)c1ccccc1	-1
SMILES	TbREL1 inh	others
Cc1ccc(C(=O)N2CCC(C(=O)c3ccc(Cl)cc3)CC2)cc1	0
CCCOc1ccc(F)cc1-c1cc(C(=O)NC(C)C)[nH]n1	3
O=C(NN=Cc1ccc(-c2ccccc2)cc1)c1cc(-c2ccc(Cl)cc2)n[nH]1	-1
ON=C(c1ccccc1)c1ccc2c3c(cccc13)CC2	12*	TbREL1 conf=3
CC(C)CNC(=O)OCc1cn(Cc2ccccc2C(F)(F)F)nn1	2
CC(=O)c1cc(-c2ccccc2)n(CC(=O)NCc2ccccc2Cl)c1C	-3

Assay outcomes: PubChem BioAssay, The Scripps Research Institute Molecular Screening Center
